High-throughput results (PubChem BioAssay)
An excerpt weighted towards active compounds, which were near 5.7% of everything screened.
KB-3-1 cytotox = KB-3-1 parental cell cytotoxicity; 400,000 compounds, 1.4% hits; KB-3-1 viability, CellTiter-Glo ATP luminescence, 72 h; Potency, µM (doses to about 46.1 µM), usual class: cytotoxic; further: nearly all actives have a fitted effect of over 60% in size
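Here the drug-naive KB-3-1 line serves as comparator for MDR sub-line selectivity; cells received compound titrations, 72 h at 37 °C, then CellTiter-Glo readout.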
HT1080 IDH1KD tx = HT-1080 IDH1 knockdown cell toxicity (counter line). HT-1080 IDH1 knockdown viability, ATP luminescence, 48 h. Potency, µM (highest dose often 46.1 µM), inactives show top-dose activity, negative = toxicity, usual class: cytotoxic. 360,000 compounds, 2% hits. AID 686971;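 further: 0% = DMSO wells and -100% = cell-free medium wells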
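Knockdown cells (IDH1KD HT-1080) received compounds 2 h after plating at 750 cells/well and were kept 48 h at 37 °C in 5% FBS RPMI. A CellTiter-Glo luminescence read gave % activity for curve fitting.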
KB-V1 MDR tox = KB-V1 MDR subline cytotoxicity; 400,000 compounds, 3.4% hits; Potency, µM (top dose mostly 46.1 µM), actives largely listed as cytotoxic; KB-V1 MDR cells viability, CellTiter-Glo, 72 h; AID 1347076; further: nearly all actives have a fitted effect of over 60% in size
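KB-V1 MDR subline cells in DMEM (phenol-red free, 10% FBS) exposed to compounds in qHTS concentration series for 72 h at 37 degrees C. Viability read by CellTiter-Glo luminescence; concentration-effect curves fitted after normalization and correction.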
HT1080-NT tox = kills 2HG-producing HT-1080-NT fibrosarcoma cells | HT-1080-NT fibrosarcoma viability, CellTiter-Glo ATP luminescence, 48 h | Potency, µM (series often up to 46.1 µM), for the others: top-dose activity, negative = less viability, hits mostly cytotoxic | 360,000 compounds, 1.6% hits | AID 686970;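 further: NT is the 2HG producing partner of a matched IDH1 knockdown line; 0% = DMSO-treated cells and -100% = media-only wells without cells; nearly all actives have a fitted effect of over 55% in size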
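HT-1080-NT; 750 cells/well; 5% FBS RPMI; 48 h compound, 37 degrees C; CellTiter-Glo luminescence; curve fitting and curve-class assignment.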
Numbers without * were called inactive; i = inactive; ? = inconclusive; . = no result shown; ! = not confirmed by another sample; [ ] = another dose, or the depositor's remark. The call rests on the fitted dose curve; in most records, active means well fitted curve in the direction sought with a large enough effect; inconclusive means small, poorly fitted or top-dose-only effect, or another doubt; inactive means no such curve, though single readings can be large; an effect the other way counts as inactive or inconclusive. Unless noted, on the % scale 0 is the no-effect control and ±100 the full control effect; potency means the concentration at half of the fitted maximal effect.

SMILES	KB-3-1 cytotox	HT1080 IDH1KD tx	KB-V1 MDR tox	HT1080-NT tox
O=C(CSc1nnc(-c2ccncc2)n1Cc1ccccc1)NC1CCCc2ccccc21 (stereo unspecified)	i	19%	10µM*	3%
O=C(Nc1ccc(Cl)cc1)Nc1ccc(N2CCOCC2)cc1	i	-9%	i	-1%
NC(=O)C1CCN(c2ncc(-c3ccc4c(c3)OCO4)s2)CC1	i	.	i	.
CCCn1c(O)c(N=NC(=O)c2cccnc2)c2cc(Br)ccc21	i	-22%	?	18µM*
CN(C)c1ccc(/C=C/c2ccnc3ccc4ccccc4c23)cc1	1.6µM*	.	i	.
CCOC(=O)c1cc(C(C)=O)n2ccccc12	i	-2%	i	0%
COc1ccc(-c2nc3ccccc3o2)cc1NC(=O)c1cccc2c(Cl)cccc12	?	.	i	.
CCc1ccc(NC(=O)Cn2cnc3sc(C)c(S(=O)(=O)N4CCN(c5ccccc5OC)CC4)c3c2=O)cc1	i	.	i	.
COc1ccc(C(NC(=O)C2CCN(Cc3ccc(Oc4ccccc4)cc3)CC2)c2ccccn2)cc1 (stereo unspecified)	i	23µM*	i	15µM*
CN1CCN(c2ccccc2NC(=O)COc2ccc(Br)cc2)CC1	i	4%	21µM*	-1%
COc1ccccc1Nc1nc(-c2c(C)nc3ncccn23)cs1	?	21µM*	7.3µM*	23µM*
COc1cccc2c1C(=O)c1c(O)c3c(c(O)c1C2=O)CC(O)(C(C)=O)CC3OC1CC(N(C)C)C(O)C(C)O1 (stereo unspecified)	?	0.73µM*	7.3µM*	?
COc1ccc(-c2n[nH]c3c2CN(C(=O)c2ccc(OC)c(OC)c2)CC3)cc1	7.3µM*	21µM*	?	-27%
CC(CC(=O)Nc1ccc2c(c1)c(=O)n(C)n2-c1ccccc1F)c1ccccc1 (stereo unspecified)	?	4.1µM*	?	7.3µM*
Cc1ccc(N=C2SC(C(=O)Nc3ccc(OC(F)(F)F)cc3)C(N)=C2C(=O)Nc2c(C)cc(C)cc2C)cc1 (stereo unspecified)	?	18µM*	?	15µM*
CCOc1ccc(S(=O)(=O)N2CCN(C(=O)c3ccc(C)c(S(=O)(=O)N4CCOCC4)c3)CC2)cc1	?	-10%	21µM*	-9%
COc1ccc(NC(=O)Cn2c(=O)n(Cc3ccccc3Cl)c(=O)c3cc(OC)c(OC)cc32)cc1OC	i	.	i	.
CN(C)S(=O)(=O)c1cccc(NC(=S)N/N=C/c2ccco2)c1	i	8%	i	5%
Cc1ccc(N(C)S(=O)(=O)c2cccc(C(=O)Nc3ccc(N4CCOCC4)cc3)c2)cc1	?	-16%	?	-1%
CCOc1ccccc1OCC(=O)Nc1nnc(COC)s1	i	26%	18µM*	7%
COC(=O)c1sc(N2C(=O)c3oc4ccccc4c(=O)c3C2c2ccc(O)cc2)nc1C (stereo unspecified)	?	.	i	.
O=Cc1ccc(CS)cc1	i	.	i	.
COc1ccc(CCSc2n[nH]c(C(C)C)n2)cc1	i	.	?	.
Oc1[nH]c2ccc(Br)cc2c1N=NC(=S)N1CCOCC1	i	1µM*	i	?
O=C(C[n+]1ccc2ccccc2c1)c1ccc(O)c(O)c1	i	.	i	.
SMILES	KB-3-1 cytotox	HT1080 IDH1KD tx	KB-V1 MDR tox	HT1080-NT tox
O=C1NC(c2ccc3c(c2)OCO3)Nc2ccccc21 (stereo unspecified)	?	5%[9.24 µM]	?	?
O=C(OCC(=O)N1CCN(C(=O)c2ccco2)CC1)c1cc(-c2cccc(Br)c2)nc2ccccc12	i	-18%	16µM*	-16%
CCCc1nc(-c2cc3ccc(C)cc3[nH]c2=O)no1	i	5%	12µM*	2%
Cc1cccc(NC(=S)NNc2cccc(Cl)c2)c1	i	?	i	23µM*
COC(=O)c1c(NC(=O)Cc2cccs2)sc(C(=O)NC2CCCCC2)c1C	i	3%	i	2%
CC(NC(=O)COC(=O)c1cn(-c2ccccc2)nc1-c1cccs1)c1ccccc1 (stereo unspecified)	i	-5%	21µM*	0%
CN(C1CCCCC1)S(=O)(=O)c1ccc(S(=O)(=O)N2CCCC2)cc1	i	5%[9.24 µM]	?	-20%
CC(=O)c1ccc(NC(=O)Nc2sc3nc4n(c(=O)c3c2C)CCC(C)CC4)cc1 (stereo unspecified)	i	.	?	.
CC(=O)c1ccc(NS(=O)(=O)c2cc(-c3cnc(C4CC4)o3)ccc2C)cc1	?	?	?	21µM*
COc1ccc(NC(=O)CN(C)CC(=O)Nc2ccccc2SC)cc1	i	-4%	21µM*	2%
CCCn1c(SCC(=O)N2CCc3ccccc3C2)nc2c1c(=O)n(C)c(=O)n2C	i	1%	3.7µM*	4%
COc1cc(CN2CCC(C(=O)NC(c3ccc(-c4ccccc4)cc3)c3cnccn3)CC2)cc(OC)c1 (stereo unspecified)	?	23µM*	?	23µM*
CCOC(=O)c1c(NC(=O)CN2CCOCC2)sc(C(=O)NC)c1C	i	-10%	i	0%
CCc1ccc(Sc2cc(C(=O)NCc3ccccc3OC)c3ccccc3n2)cc1	i	.	?	.
CCOc1ccc(C(=O)Nc2nc(C)c(C(=O)OC)s2)cc1	i	8%	i	4%
O=C(c1cn(-c2ccccc2)nc1-c1ccccc1)N1CCN(c2ccccn2)CC1	?	-23%	21µM*	?
CCCCOc1ccccc1C(=O)N(Cc1cccc(F)c1)C1CCS(=O)(=O)C1 (stereo unspecified)	i	.	i	.
CCCCn1c(SCc2cccc([N+](=O)[O-])c2)nc2ccsc2c1=O	i	2%	2.3µM*	0%
CC(=O)c1ccc(OCc2ccc(C(=O)c3ccccc3)cc2)cc1	15µM*	-24%	16µM*	-30%
CCCCn1c(N)c(N(CCOC)C(=O)c2ccc(N3CCCC3=O)cc2)c(=O)[nH]c1=O	i	11%	i	12%
O=C(CN1c2cccc3cccc(c23)S1(=O)=O)NCCc1ccccc1	i	1%	21µM*	-1%
CN1CCN(C(CNC(=O)C(=O)Nc2ccc(Cl)cc2)c2cccnc2)CC1 (stereo unspecified)	i	.	i	.
Cc1ccc(-n2ncc3c(N4CCCC4)ncnc32)c(C)c1	i	-3%	i	-2%
O=C(NC(=S)Nc1nc2c(s1)CCCC2)c1ccc(C(=O)c2ccccc2)cc1	23µM*	-1%	4.1µM*	8%
CSc1ncccc1C(=O)NCc1ccc(C)cc1	i	-3%	i	1%
Cc1ccc(OCC(O)Cn2c(=N)n(CCN3CCOCC3)c3ccccc32)cc1 (stereo unspecified)	i	-13%	i	-21%
COc1ccc(OC)c(Nc2nc(C3CC3)nc3c2nnn3Cc2ccccc2)c1	i	10%	2.1µM*	8%
O=C(C[n+]1ccccc1)c1cccc([N+](=O)[O-])c1	i	.	i	.
Cc1cc(O)c(C(C)C)cc1N=Nc1ccccc1C(=O)O	i	?	i	?
